Our source for the activation and Potency values is PubChem BioAssay (NCATS).

Inconclusive results are not listed. Unmarked numbers belong to inactive results. The source made the active and inactive calls. Calls come from the whole dose curve; as a rule, active = well fitted curve in the direction sought with a large enough effect; inconclusive = small, poorly fitted or top-dose-only effect, or another doubt; inactive = no such curve, though single readings can be large; an effect the other way counts as inactive or inconclusive.

Test [1] addresses Cellular tumor antigen p53 (Homo sapiens) (UniProt P04637). Nature of the test: Primary qHTS for small molecule compounds that upregulate eGFP-tagged delta133p53alpha (in N-terminal) cells. (AID 2060322).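 For activation: cells pre-induced with doxycycline then dosed without doxycycline; series mostly up to about 56 µM; 0% = DMSO vehicle and 100% = reference activator.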 Note: nearly all actives have a fitted effect of over 75% in size. Note: potency is the fitted concentration of half-maximal effect. The settings on record: NCI-H358 eGFP-delta133p53alpha fluorescence, 24 h; activation: active compounds read high. The procedure, abridged: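 NCI-H358 cells pre-induced 24 h with 10 ng/ml doxycycline for eGFP-delta133p53alpha, plated dox-free and exposed 24 h at 37C to titrated compounds. Fixed, Hoechst-stained; gated GFP peak intensity by laser scanning cytometry, normalized to DMSO (0%) and 57.5 uM 5-azacytidine (100%).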

Test [2] has as its target Aldehyde dehydrogenase, mitochondrial (Homo sapiens) (UniProt P05091). As to the kind of experiment: qHTS for Inhibitors of the Aldehyde Dehydrogenase Family (ALDH2) Primary screen (AID 2061308).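 Note: plate controls were vehicle for no effect and reference inhibitor for full effect; nearly all actives have a fitted effect of over 55% in size.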 On the technique in general: In qHTS, concentration-response curves come from the screen itself.
For test [3], the target named is Retinaldehyde dehydrogenase 3 (Homo sapiens) (UniProt P47895). As to the kind of experiment: qHTS for Inhibitors of the Aldehyde Dehydrogenase Family (ALDH1A3) Primary screen (AID 2061315).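 Note: plate controls were DMSO vehicle for no effect and reference inhibitor for full effect.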

Chain of Cellular tumor antigen p53 (Homo sapiens) (P04637 whole entry, looked up): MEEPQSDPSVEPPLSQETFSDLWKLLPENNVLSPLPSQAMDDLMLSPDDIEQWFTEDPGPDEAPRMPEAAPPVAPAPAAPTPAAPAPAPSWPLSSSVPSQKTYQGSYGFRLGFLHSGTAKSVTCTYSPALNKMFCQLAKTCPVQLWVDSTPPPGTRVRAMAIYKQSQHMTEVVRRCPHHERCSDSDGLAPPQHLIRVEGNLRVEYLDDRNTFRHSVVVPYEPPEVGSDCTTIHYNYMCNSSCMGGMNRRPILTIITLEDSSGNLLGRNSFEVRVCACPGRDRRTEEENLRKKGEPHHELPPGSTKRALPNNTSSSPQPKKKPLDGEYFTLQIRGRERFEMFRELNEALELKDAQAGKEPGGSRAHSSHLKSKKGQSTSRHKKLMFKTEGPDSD

As for `CC12CCC3C(C)(C)C(O)CCC3(C)C1Cc1c(oc(C(=O)O)cc1=O)O2` (centres undefined), in test [1], the activation is -9.92%. Also, the Potency entry in test [2] and in test [3] was “inactive” throughout.
Turning to `O=C(C[C@@H]1C(C(=O)O)=CO[C@@H](O[C@@H]2O[C@H](CO)[C@@H](O)[C@H](O)[C@H]2O)/C1=C\CO)OCCc1ccc(O)c(O)c1`, the activation in test [1] is -14.3%. In addition, the Potency entry in test [2] and in test [3] was “inactive” throughout.
For `CC(O)CCc1ccc(O[C@@H]2O[C@H](CO)[C@@H](O)[C@H](O)[C@H]2O)cc1` (some centres undefined), the activation in test [1] was -10.7%. Moreover, the Potency entry in test [2] and in test [3] was “inactive” each time.
As to `CC1(C=O)CC[C@]2(C(=O)O[C@@H]3O[C@H](CO)[C@@H](O)[C@H](O)[C@H]3O)CC[C@]3(C)C(=CCC4[C@@]5(C)C[C@H](O)[C@H](O[C@@H]6OC[C@@H](O)[C@H](O)[C@H]6O)[C@@](C)(CO)C5CC[C@]43C)C2C1` (some centres undefined), the activation in test [1] was 6.87%. Also, the Potency result in test [2] and in test [3] was “inactive” throughout.
For `CCOc1ccc(-c2cc(NC(=O)c3c(F)cccc3F)c(C(=O)O)s2)cc1`, the activation in test [1] is 15.7%. For the same compound, the Potency result in test [2] and in test [3] was “inactive” each time.
In the case of `CC(C)CNCc1ccc(-c2ccccc2S(=O)(=O)N2CCCC2)cc1`, the activation in test [1] was 11.7%. Moreover, the Potency entry in test [2] and in test [3] was “inactive” throughout.
In the case of `CC/C=C\C[C@H]1C(=O)C=C[C@@H]1CCCCCCCC(=O)O`, the activation in test [1] is -8.93%. For the same compound, the Potency entry in test [2] and in test [3] was “inactive” in each case.
As to `C[C@@H]1O[C@@H](O[C@H]2[C@H](O[C@H]3CC[C@@]4(C)C(CC[C@]5(C)C4C=C[C@]46OC[C@@]7(CCC(C)(C)C[C@H]74)[C@@H](O[C@@H]4O[C@@H](C)[C@H](O)[C@@H](O)[C@H]4O)C[C@]65C)[C@]3(C)CO)O[C@H](CO)[C@@H](O)[C@@H]2O[C@@H]2O[C@H](CO)[C@@H](O)[C@H](O)[C@H]2O)[C@H](O)[C@H](O)[C@H]1O` (some centres undefined), the activation in test [1] was 0%. Moreover, the Potency result in test [2] and in test [3] was “inactive” each time.
For the compound `C=C[C@H]1[C@H](O[C@@H]2O[C@H](CO)[C@@H](O)[C@H](O)[C@H]2O)OC=C(C(=O)OC)[C@H]1C[C@@H]1c2cc(O)c(O)cc2CCN1C(C)=O`, the activation in test [1] was -6.11%. Moreover, the Potency entry in test [2] and in test [3] was “inactive” in each case.
For the compound `COc1cc(O)cc(C)c1C(=O)OC1C(CO)OC(n2ccc(=O)[nH]c2=O)C1OC(C)=O` (centres undefined), in test [1], the activation is -6.11%. The Potency entry in test [2] and in test [3] was “inactive” throughout.
Consider `CO[C@H]1C=C2C(CC[C@H](O[C@@H]3O[C@H](CO)[C@@H](O)[C@@H](O)[C@H]3O)C2(C)C)[C@]2(C)CC[C@]3(C)C([C@H](C)C(O)C(C=C(C)C)O[C@@H]4O[C@H](CO)[C@@H](O)[C@@H](O)[C@H]4O)CC[C@@]3(C)C12` (some centres undefined), for which the activation in test [1] was 0.763%. In addition, the Potency entry in test [2] and in test [3] was “inactive” in each case.
Regarding `CC1=CC(=O)CC(C)(CO[C@@H]2O[C@H](CO)[C@@H](O)[C@H](O)[C@H]2O)C1(O)/C=C/C(C)=C/C(=O)O` (some centres undefined), the activation in test [1] is 0.893%. Moreover, the Potency entry in test [2] and in test [3] was “inactive” throughout.
`C=C1[C@@H]2[C@H]3OC(=O)C(=C)[C@@H]3CC[C@@](C)(O)[C@@H]2C[C@@H]1O[C@@H]1O[C@H](CO)[C@@H](O)[C@H](O)[C@H]1O`: in test [1], the activation was 15.2%. In addition, the Potency entry in test [2] and in test [3] was “inactive” throughout.
Consider `COc1ccc(C2(N(C)C(=O)c3ccc(NC(=O)c4ccco4)cc3)CCOCC2)cc1`, for which the activation in test [1] is -10.7%. Further, the Potency result in test [2] and in test [3] was “inactive” throughout.
Consider `C/C(=C/CO)CC[C@H]1[C@]2(C)C[C@H](O)CC(C)(C)[C@H]2CC[C@]1(C)O`, for which, in test [1], the activation was -9.92%. The Potency entry in test [2] and in test [3] was “inactive” in each case.
`O=C(CSc1nc2ccccc2c(=O)n1-c1ccccc1)Nc1ccc2c(c1)CCC2`: the activation in test [1] was 5.67%. Moreover, the Potency entry in test [2] and in test [3] was “inactive” throughout.
Regarding `CN1C(=O)c2ccccc2-n2c(nc3ccccc3c2=O)/C1=C/c1ccccc1`, in test [1], the activation was 2.29%. In addition, the Potency result in test [2] and in test [3] was “inactive” throughout.
`C[C@@H]1O[C@@H](O[C@@H]2CO[C@@H](O[C@H]3CC[C@@]4(C)C(CC[C@]5(C)C4CC=C4[C@@H]6CC(C)(C)CC[C@]6(C(=O)O[C@@H]6O[C@H](CO)[C@@H](O)[C@H](O)[C@H]6O)CC[C@]45C)[C@]3(C)CO)[C@H](O)[C@H]2O[C@@H]2O[C@H](CO)[C@@H](O)[C@H](O)[C@H]2O)[C@H](O)[C@H](O)[C@H]1O` (some centres undefined): in test [1], the activation is -16.1%. The Potency result in test [2] and in test [3] was “inactive” in each case.
As to `COC1CC(=O)CCC(C)OC(=O)CC1O` (centres undefined), the activation in test [1] is -6.87%. Besides, the Potency result in test [2] and in test [3] was “inactive” in each case.
As to `COc1ccccc1-c1cc(Nc2cccc(CS(N)(=O)=O)c2)ncn1`, the Potency in test [1] was 8.49 µM (active). For the same compound, the Potency result in test [2] and in test [3] was “inactive” each time.
On to `CC(=O)O[C@H]1C[C@@]2(C)[C@@H](C[C@@H](O)[C@H]3[C@@]4(C)CC[C@@H](O)[C@@H](C)[C@@H]4CC[C@@]32C)/C1=C(\CCC=C(C)C)C(=O)O`, for which the activation in test [1] is 9%. In addition, the Potency result in test [2] and in test [3] was “inactive” in each case.
With `COC(=O)[C@H](Cc1ccc([N+](=O)[O-])cc1)NC(=O)c1cccc2ccccc12`, in test [1], the activation is 11.5%. Also, the Potency result in test [2] and in test [3] was “inactive” each time.
With `CC/C=C/CC1=C(CCCCCCCC(=O)O)CCC1=O`, the activation in test [1] is -17.9%. Also, the Potency entry in test [2] and in test [3] was “inactive” each time.
